IP6K1 inh: IP6K1 kinase inhibition; IP6K1 kinase, ADP-Glo luminescence, 2 h; stronger effect = lower value; Q92551; activity change, % (series mostly up to about 58 µM); AID 1645851; 0.81% of 140,000 active; in the data active means activity change below about -25%
Target sequence (Q92551 whole entry, looked up): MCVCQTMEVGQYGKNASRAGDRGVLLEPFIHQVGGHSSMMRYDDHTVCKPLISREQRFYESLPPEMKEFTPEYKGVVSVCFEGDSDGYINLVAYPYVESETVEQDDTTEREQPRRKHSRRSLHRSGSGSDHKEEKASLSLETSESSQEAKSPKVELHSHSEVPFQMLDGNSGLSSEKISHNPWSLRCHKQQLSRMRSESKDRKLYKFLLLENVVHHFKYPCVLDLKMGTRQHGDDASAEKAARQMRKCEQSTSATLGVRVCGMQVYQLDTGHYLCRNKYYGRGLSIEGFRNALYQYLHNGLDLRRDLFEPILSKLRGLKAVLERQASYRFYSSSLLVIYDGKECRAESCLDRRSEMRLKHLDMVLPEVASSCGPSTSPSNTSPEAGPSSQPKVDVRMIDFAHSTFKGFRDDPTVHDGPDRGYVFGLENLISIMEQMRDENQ
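ADP-Glo luminescence measures ADP made by human IP6K1 during a 2 h RT reaction with ATP/IP6 (mix at 1.3 mM/130 uM); top library doses 57.5 and 19.1 uM final.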
KDM5B inhibitor: blocks human KDM5B histone demethylase activity; Q9UGL1; KDM5B demethylase, FDH-coupled NADH fluorescence (FDH is formaldehyde dehydrogenase); Potency, µM (doses to about 57.7 µM), hits mostly inhibitors; 2.6% of 220,000 active; AID 1347165; further: nearly all actives have a fitted effect of over 70% in size
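Coupled FDH/NAD⁺ fluorescence readout. KDM5BΔAP 200 nM final; compound titration, 10 min RT preincubation; substrate mix 12.5 µM H3K4me3, 25 µM 2-OG, 50 µM Fe(II), 100 µM ascorbate, 0.25 mM NAD⁺, 0.25 U/mL FDH; ΔRFU over 30 min.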
IP6K1 inh cnf: human IP6K1 inhibition, confirmatory. shares compounds with IP6K1 inh. Potency, µM (series often up to 49 µM), hits mostly inhibitors. recombinant IP6K1 kinase, ADP-Glo luminescence, 2 h. 13% of 1,200 active. AID 1645852; further: nearly all actives have a fitted effect of over 65% in size
Numbers stand for hits; - = inactive; ? = inconclusive; . = not tested or not shown. Compounds with a hit are over-represented: about 2.8% of the library has one in this group of screens. Unless noted, the call rests on the fitted dose curve; in most records, active means well fitted inhibition curve with a large enough effect; inconclusive means small, poorly fitted or top-dose-only effect; inactive means no such curve, though single readings can be large or run the other way.

SMILES | IP6K1 inh | KDM5B inhibitor | IP6K1 inh cnf
CCCCN(Cc1ccccc1)S(=O)(=O)c1cc(Br)cc2c1N(C(C)=O)CC2 | -27.0 | - | -
CC1=C[C@@H](CNCc2cccnc2)[C@H](C(C)C)C[C@H]1Cc1nnc(-c2ccccc2)o1 | - | - | .
O=S(=O)(O)c1ccc2cc(N=Nc3cc(S(=O)(=O)O)c4cccnc4c3O)ccc2c1 | -51.9 | . | ?
COc1ccc(-c2csc(=Nc3ccccc3)n2CCO)cc1F | -31 | ? | ?
COc1cc2ncnc(Nc3cc(Br)c(O)c(Br)c3)c2cc1OC | - | . | ?
CC1CCN(C(=O)CC#N)CC1N(C)c1ncnc2[nH]ccc12 (stereo not drawn) | - | . | -
O=C(/C=N/O)Nc1cccc([N+](=O)[O-])c1 | . | - | .
COc1cccc(-c2nc3ccccc3c(=O)o2)c1 | . | - | .
C#CCNC(=O)C1CCCN(Cc2cccc(-c3ccc(F)cc3F)c2)C1 (stereo not drawn) | - | . | .
COc1cccc(NC(=O)CSc2ncc(S(=O)(=O)c3ccc(C)c(C)c3)c(=O)[nH]2)c1 | -29 | - | ?
COc1ccc(-c2cnc3[nH]cc(CC(N)=O)c3c2)cc1OC | -31.0 | ? | ?
CO/N=C(\C(=O)N[C@@H]1C(=O)N2C(C(=O)O)=C(CSc3nc(=O)c(O)nn3C)CS[C@H]12)c1csc(N)n1 | -78.9 | . | ?
O=C(NCCCN1CCCCCC1)c1ccc2c(c1)sc1nc(-c3ccccc3)cn12 | -50.3 | ? | ?
CC(C)Cn1c(=O)c2ccccc2n2c(CCC(=O)O)nnc12 | . | - | .
COc1ccc2nc(SCC(O)c3cccc(Br)c3)[nH]c2c1 (stereo not drawn) | -44 | ? | -
COc1ccccc1CNC(=O)c1cc2cccc3c2n1CC(C)S3 (stereo not drawn) | -33 | ? | -
CN(C(=O)c1cc(-c2cc(Cl)cc(Cl)c2)nc2c1cnn2C)c1ccccc1 | - | . | .
COc1ccc(-c2cc3c(=O)n(CCNC(=O)c4ccco4)ccn3n2)cc1 | - | ? | .
O=C1CC(c2ccccc2)N(Cc2ccncc2)CCCN(C(=O)CCCc2ccccc2)CCN1 (stereo not drawn) | - | - | .
O=C1CCN(CC(O)COCc2ccco2)c2ccc(F)cc2CN1Cc1ccco1 (stereo not drawn) | - | . | .
CC(NC(=O)CSc1nnnn1-c1ccc(O)cc1)c1ccc2c(c1)OCCO2 (stereo not drawn) | . | - | .
COCCCNc1ccc(C(=O)N2CCC(CN3CCCC3=O)CC2)cn1 | -57 | ? | -
CC(C)(CO)NC(=O)c1cc(C(C)(C)C)cc(C(C)(C)C)c1 | . | - | .
COc1cccc(CNC(=O)N2CCc3sccc3C2)c1 | . | - | .
Cc1ccc(-c2csc3ncnc(Nc4ccc(C(=O)O)cc4)c23)cc1 | -25 | - | -
SMILES | IP6K1 inh | KDM5B inhibitor | IP6K1 inh cnf
C#CCNC(=O)c1nc(-c2cccnc2)c2ccccn12 | - | - | .
Cc1cc(F)c(C(=O)Nc2cccc(-c3nncn3C(C)C)n2)cc1-n1cnc(C2CC2)c1 | -35 | . | ?
CCOC(=O)c1cc2c(=O)n3ccccc3nc2n(Cc2ccco2)c1=NC(=O)c1cccc(F)c1 | -38.7 | ? | -
N#C/C(=C/c1ccc(OC(F)F)cc1)c1ccc(C(F)(F)F)cn1 | . | - | .
CC1CCN(Cc2nnnn2CC(=O)N(C)Cc2ccccn2)CC1 | - | - | .
COc1cccc(-c2cc3c(=O)n(CCNC(=O)c4ccccc4Cl)ccn3n2)c1 | - | - | .
CCOc1ccc(NC(=O)C2CCCN(c3cnccn3)C2)cc1 (stereo not drawn) | - | ? | .
CC(=O)Nc1ccc(-n2c(CCC(=O)O)ccc2-c2ccc(C)cc2)cc1 | - | ? | .
Cc1cc(C)cc(-c2ccc(CN3CCCC(NC(=O)Cc4ccc(F)cc4)C3)cc2)c1 (stereo not drawn) | - | . | .
O=C(Nc1ccc(S(=O)(=O)N(Cc2ccccc2)c2ccccc2)cc1)c1ccccc1F | - | - | .
Cn1ncc2c(C(=O)N3CCOCC3)cc(-c3ccc(C(F)(F)F)cc3)nc21 | - | . | .
CNc1nc2c(s1)C(c1ccc(Cl)cc1)CC(=O)N2 (stereo not drawn) | -28 | 32µM | 16µM
COc1ccccc1CNC(=O)COc1ncnc2ccccc12 | . | - | .
O=C(Cc1c[nH]c2ncc(-c3ccc(Cl)cc3)cc12)NCc1cccnc1 | -25.4 | ? | -
C[C@@H]1CN(C(=O)c2ccc3c(c2)N(C)C(=O)CO3)C[C@@]1(O)C1CCC1 | - | - | .
Cn1ncc2c(C(=O)NCc3ccccn3)cc(-c3cccc(F)c3)nc21 | - | . | .
C[C@@H]1CN(c2cc(C3CC(O)C3)ncn2)C[C@H](C)O1 (stereo partly drawn) | -30.7 | - | -
O=C(c1cc2c(s1)CCCC2)N1CCc2c(nc3cc[nH]n3c2=O)C1 | - | ? | .
NC(=O)c1cccc(CC2CCN(C(=O)c3ccnc(-n4cnnc4)c3)C2)c1 (stereo not drawn) | -27.0 | - | -
CC1CN(C(=O)CCC(=O)NCc2ccc(F)cc2)c2cc(Cl)ccc2O1 (stereo not drawn) | -25.2 | - | -
Cc1ccc(NC(=O)c2nc(S(C)(=O)=O)ncc2N(Cc2ccco2)Cc2ccco2)cc1C | -28.8 | ? | -
O=C(Nc1ccc(Cl)cc1Cl)c1ccc2ccnn2c1 | - | ? | .
NC(=O)c1ccc(OCc2ccccc2C(F)(F)F)cc1 | . | - | .
COCC(=O)N1CCCN(c2ccc3nnc(-c4ccccc4)n3n2)CC1 | - | . | .
CCn1cc(C(=O)N2CCc3nc(NC)nc(C(=O)N4CCCC4)c3C2)c(C)n1 | - | ? | .
SMILES | IP6K1 inh | KDM5B inhibitor | IP6K1 inh cnf
NC(=O)c1cc(S(=O)(=O)NCc2cccc(Br)c2)cs1 | -30.1 | - | -
O=C(O)C1CCN(C(=O)c2cc(-c3ccccc3)nc3ccccc23)CC1 | . | - | .
COc1ccc(NC(=O)CN2CCN(S(=O)(=O)c3ccc(Br)cc3)CC2)cc1 | -29.5 | - | -
COC(=O)c1ccccc1NC(=O)c1sc2nc(C)cc(C)c2c1NC(=O)c1ccccc1OC | -30 | ? | -
O=C1CCN(CC(O)Cc2ccccc2)c2cc3c(cc2CN1Cc1ccccc1)OCO3 (stereo not drawn) | - | . | .
CCCNC(=O)c1ccccc1NC(=O)C1CCN(S(=O)(=O)Cc2ccccc2C)CC1 | . | - | .
COc1ccc(-c2nc(CS(=O)CC(=O)NCC(OC)OC)c(C)o2)cc1 (stereo not drawn) | . | - | .
CC(C)Cn1c(=O)c2ccccc2n2c(CCC(=O)NCc3ccc(Cl)cc3)nnc12 | -28 | ? | -
COc1cc(CN2CCN(S(=O)(=O)c3ccc(C)cc3)CC2)cc(OC)c1O | . | - | .
O=C(Nc1ccc(Oc2ccccc2)cc1)O[C@@H]1CO[C@H]2[C@@H]1OC[C@@H]2n1nnnc1-c1ccc(-c2ccccc2)cc1 | - | ? | .
COCCCN1C(=O)CC[C@H]2CN(Cc3cc(CC(C)C)n[nH]3)CC[C@H]21 | - | - | .
COc1ccc(CN2C(=O)[C@H](OC)[C@@H]2C2=CCN(C(=O)C3CCCC3)CC2)cc1 | - | . | .
CCC(C)NC(=O)C1CCCN(Cc2cccc(-c3ccsc3)c2)C1 (stereo not drawn) | - | . | .
COc1ccc2nc3n(c2c1)[C@@H](CNC(=O)c1ccc(F)cc1)COC3 | -26 | 35µM | ?
O=C(NCCO)C1CC(=O)N(c2n[nH]c3ccccc23)C1 (stereo not drawn) | - | - | .
CCn1c(=O)c2cc(C(=O)N(CC(C)C)CC(C)C)sc2c2ccccc21 | -26 | - | -
Cc1nc2ccccc2nc1CS(=O)(=O)C(C)C(=O)NCC(C)C (stereo not drawn) | . | - | .

Screens deposited in PubChem BioAssay by National Center for Advancing Translational Sciences (NCATS).
